Screening data from PubChem BioAssay.
In the library only some 2.5% were active in any assay of this set; here they are far more common.
Cruzain Triton – qHTS Assay for Promiscuous and Specific Inhibitors of Cruzain (with detergent) | Potency, µM, without a hit: max response, negative = inhibition, most hits filed as inhibitors | 0.43% of 200,000 active | Cruzipain (Trypanosoma cruzi), P25779 | purified cruzain, Z-FR-AMC fluorescence, 0.01% Triton | AID 1478, 2009;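 further: plate controls were neutral wells for no effect and buffer without enzyme for full effect; nearly all actives have a fitted effect of over 40% in size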
Target sequence (P25779 123-467 limits assumed): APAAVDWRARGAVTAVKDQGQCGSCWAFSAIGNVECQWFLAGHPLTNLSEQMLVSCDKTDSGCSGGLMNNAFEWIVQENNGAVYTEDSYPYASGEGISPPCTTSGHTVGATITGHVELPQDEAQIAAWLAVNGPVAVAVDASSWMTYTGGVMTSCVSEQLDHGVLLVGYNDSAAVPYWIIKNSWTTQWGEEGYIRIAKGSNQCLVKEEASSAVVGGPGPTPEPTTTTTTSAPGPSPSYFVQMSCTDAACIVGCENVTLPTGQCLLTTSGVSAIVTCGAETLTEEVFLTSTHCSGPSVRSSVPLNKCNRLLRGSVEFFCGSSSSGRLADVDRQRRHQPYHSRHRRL
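In this qHTS format, compounds are incubated with 1.5 nM cruzain for 15 min at room temperature before 2 uM Z-FR-AMC is added. Release of AMC is followed at 360/450 nm, and progress is taken as the 60 s fluorescence difference.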
Cruzain noTriton – qHTS Assay for Promiscuous and Specific Inhibitors of Cruzain (without detergent) | Cruzipain (Trypanosoma cruzi), P25779 | AID 1476, 2009 | purified cruzain, Z-FR-AMC fluorescence, no detergent | 2.3% of 200,000 active | Potency, µM, for the others: max response, negative = inhibition, hits mostly inhibitors;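 further: plate controls were enzyme without inhibitor for no effect and buffer without enzyme for full effect; nearly all actives have a fitted effect of over 40% in size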
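Purified cruzain at 1.5 nM, pre-incubated 15 min with compound at room temperature in 100 mM sodium acetate pH 5.5, 5 mM DTT, 0.00005% Triton X-100. Reaction started with 2 uM Z-FR-AMC; AMC fluorescence increase over 60 s gives rate.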
* = called active by the depositor; ? = inconclusive. The call rests on the fitted dose curve; in most records, active means well fitted curve in the direction sought with a large enough effect; inconclusive means small, poorly fitted or top-dose-only effect, or another doubt; inactive means no such curve, though single readings can be large; an effect the other way counts as inactive or inconclusive. Potency means the concentration at half of the fitted maximal effect.

SMILES	Cruzain Triton	Cruzain noTriton
Cc1nn(-c2ccc(N3CCOCC3)nn2)c(C)c1CCC(=O)NCc1ccc(OC(C)C)cc1	0%	3%
Cc1cccc(OCCCSc2nc(-c3ccc(C(C)(C)C)cc3)nc3cc(=O)[nH]n23)c1C	-11%	10µM*
Cc1cccc(CC(=O)NC2CC(=O)N(c3cccc(F)c3)C2)c1 (stereo not given)	1%	13%
O=C1/C(=C/c2c[nH]c3ccccc23)CCC/C1=C\c1c[nH]c2ccccc12	-4%	25µM*
Clc1ccc(/C=C/c2nc3ccccc3[nH]2)c(Cl)c1	-7%	?
COc1ccccc1Nc1nc(-c2sc(NC(=O)c3cccc(Cl)c3)nc2C)cs1	11%	7.9µM*
COc1ccc(-c2cc3nc(C)c(CCC(=O)Nc4ccc(F)cc4F)c(C)n3n2)c(OC)c1	-5%	22%
Cc1cc(C(=O)CSc2nc3ccccc3n2CCC#N)c(C)n1Cc1cccs1	2%	16µM*
COc1ccc(CNC(=O)c2cn(-c3cccc(OC)c3)c(=O)c3ccccc23)cc1	-3%	-3%
CCN(CC)CCCNC(=O)CN1C(=O)COc2ccc(S(=O)(=O)N3CCC(C)CC3)cc21	0%	-4%
CCN1c2ccccc2-c2nc(SCC(=O)NCc3ccccc3)ncc2S1(=O)=O	4%	-4%
CC(=O)C(N=Nc1ccccc1)(Sc1nnc(-c2ccccc2)n1-c1ccccc1)C(C)=O	1%	-25%
CCOc1cc(C2Nc3cccc4cccc(c34)N2)ccc1O	-2%	16µM*
COc1ccc(/C=C/C(=O)NCc2cn(C)nc2C)cc1COc1ccc(Cl)cc1Br	14µM*	-3%
Nc1cccc(Cl)c1	0%	5%
CC(=O)Nc1cc(C(=O)OCC(=O)c2ccccc2)ccc1C	1%	3%
O=C(CSc1nnc(NC(=O)c2ccccc2Cl)s1)Nc1ccc2c(c1)oc1ccccc12	-8%	4µM*
N#Cc1c(Nc2ccccc2)sc(C(=O)c2ccccc2)c1N	-11%	-7%
Cc1ccc(OCC(=O)NCC(=O)OCc2cc(=O)n3nc(C)sc3n2)cc1	-4%	-7%
CCCCc1cc(=O)oc2c(CN(CC)CC)c(O)c(Cl)cc12	28µM*	?
COc1ccccc1CNc1nc2nc(C)c(Cl)c(C)n2n1	0%	-8%
CCOC(=O)c1c(C)n(-c2ccccc2)c2ccc(OC(=O)c3ccccc3NC(=O)C(C)(C)C)cc12	0%	-12%
O=C(NC1CCCCC1)C(c1ccc(F)cc1)N(C(=O)Cc1ccsc1)c1ccc(F)cc1 (stereo not given)	7%	-2%
CCOC(=O)Cn1c(=O)cc(-c2ccccc2)c2c(C)nn(C)c21	-7%	?
O=C(Cn1ccn(-c2cccc(Cl)c2)c(=O)c1=O)c1ccc(F)cc1	-5%	-3%
SMILES	Cruzain Triton	Cruzain noTriton
O=C(NCCC1=CCCCC1)C1CCN(S(=O)(=O)c2cccc3nsnc23)CC1	-1%	25µM*
COc1ccc(Cc2nc3ccccc3n2Cc2ccccc2C)cc1	-9%	-3%
Cc1cccc(CN2C(=O)N(c3ccc(C(C)C)cc3)S(=O)(=O)c3ccccc32)c1	2%	6%
COc1cc(/C=C/C(=O)c2ccc(NS(=O)(=O)c3ccc(C)cc3)cc2)ccc1OC(F)F	-2%	10µM*
Cc1cccc2sc(NC(=O)c3cccc(S(=O)(=O)N4CCc5ccccc54)c3)nc12	-1%	10µM*
Cc1cccc(C)c1NC(=O)C(=O)NCC(c1cccnc1)N1CCc2ccccc21 (stereo not given)	-1%	-1%
O=C(COC(=O)c1ccc(-c2ccc([N+](=O)[O-])cc2)o1)NC(=O)NC12CC3CC(CC(C3)C1)C2	-5%	25µM*
CCC(C)(C)C1CCc2c(sc(NC(=O)c3cccs3)c2C(N)=O)C1 (stereo not given)	-2%	?
O=C(Nc1nc2ccc(Oc3ccccc3)cc2s1)c1cc([N+](=O)[O-])ccc1N1CCOCC1	-18%	16µM*
COC(=O)c1ccccc1N(C)S(=O)(=O)c1cc2c3c(c1)CC(=O)N3CCC2	0%	?
Cc1ccc(-c2nc(N)n(S(C)(=O)=O)n2)cc1	3%	-6%
Cc1cc(C)nc(SCc2cc(=O)c(OC(=O)c3ccc(Br)o3)co2)n1	?	-15%
O=C1/C(=C\c2ccc(-c3ccccc3Cl)o2)SC(=S)N1CC1CCCO1 (stereo not given)	-4%	16µM*
CN(CCOc1ccc(-c2ccn(S(=O)(=O)c3ccc(Cl)cc3)n2)cc1)c1ccccn1	2%	-29%
O=C(CN1CCCC(O)C1)N1c2ccccc2Sc2ccc(C(F)(F)F)cc21 (stereo not given)	3%	-2%
O=C1NC(=O)c2cc(Nc3ccc(F)cc3)c(Nc3ccc(F)cc3)cc21	-1%	-9%
CCOC(=O)C1CCN(C(=O)c2ccc(OC)cc2OC)CC1	2%	-28%
O=C(CSc1nc(C2CC2)nc2ccccc12)N1c2ccccc2Sc2ccc(C(F)(F)F)cc21	2%	4µM*
O=C(CSc1ncnc2scc(-c3ccccc3)c12)N1CCN(c2ccccc2F)CC1	-4%	32µM*
Cc1cc2cc(CNC(=O)Nc3cccc(Cl)c3)ccc2n1C	2%	13µM*
CC(/C=C1\SC(=O)N(CC(=O)Nc2cccc(O)c2)C1=O)=C\c1ccccc1	-4%	8%
CCC1(C)Cc2ccccc2-c2c1c(=O)n(Cc1ccccc1)c1nnnn21 (stereo not given)	5%	?
Cc1cc(NC(=O)c2ccc3nc(-c4ccccc4)c(-c4ccccc4)nc3c2)no1	-5%	-21%
O=C(Nc1ccccc1F)c1ccc2c(Cl)c3c(nc2c1)CCC3	-9%	1%
CCOc1ccccc1Nc1sc(C(=O)c2ccc(Cl)cc2)c(N)c1S(=O)(=O)c1ccccc1	1%	3.2µM*
SMILES	Cruzain Triton	Cruzain noTriton
CCC(C)NC(=O)c1c(C)oc2ncn(CC(C)C)c(=O)c12 (stereo not given)	-1%	-9%
Cc1ccc(-c2nnc(Nc3cccc(Cl)c3)c3ccccc23)cc1S(=O)(=O)N1CCCCC1	-2%	7.9µM*
Cc1ccc2nc(SCc3nc(-c4ccccc4C)no3)[nH]c2c1	-24%	-7%
CCOc1ccc(-c2nnc(SCC(=O)Nc3cc(C)ccc3OC)o2)cc1	32µM*	?
COc1ccc(-c2cccc(NS(=O)(=O)c3cc(C)c(Cl)cc3C)c2)nn1	-2%	-27%
COc1cc(NC(=O)CN2CCN(c3ccccc3)CC2)c(C)cc1[N+](=O)[O-]	-1%	?
CCOC(=O)c1cc(-c2ccc(F)cc2)n(CCC(=O)NCc2ccccc2OC)c1C	-10%	8%
Cc1cc(C)c(S(=O)(=O)Nc2ccc3c(c2)CCC3)c(C)c1	-8%	-8%
CCC(CC)c1nnc(NC(=O)c2ccc(N3CCCCC3)c([N+](=O)[O-])c2)s1	-5%	0%
CCOc1ccc(NC(=O)c2ccc3c(c2)c(C)c(C)n3Cc2ccc(F)cc2)cc1	2%	25µM*
